In the antibiotic and cytotoxicity screens of Wong et al. (2023) one finds cytotoxicity call data, which are given here for 63 compounds.

Among all 39,000 compounds or so, about 3,300 (8.5%) were called active. For the sample, actives were picked, then their nearest neighbours and some compounds at random.

This assay relates to HepG2. The assay is described as follows: cytotoxicity call (relative viability < 0.9). To be noted: 10 µM.
For `C[C@@H]1CCCCO[C@H](CN(C)S(=O)(=O)c2ccccc2)[C@@H](C)CN([C@H](C)CO)C(=O)c2cc(NC(=O)c3ccccc3)ccc2O1`, the cytotoxicity call is “inactive”.
The value for `Cc1noc(C)c1S(=O)(=O)N(C)C[C@@H]1OCCCC[C@@H](C)Oc2ccc(NC(=O)Nc3ccccc3)cc2C(=O)N([C@@H](C)CO)C[C@@H]1C` was “inactive”; that for `C=CCN(C(=O)[C@H]1N(C(C)(C)CO)C(=O)[C@H]2[C@H](C(=O)O)[C@@H]3C=C[C@@]21O3)C(C)(C)C` was “inactive”.
Consider `C[C@@H]1CN([C@H](C)CO)C(=O)c2cc(NC(=O)Cc3cn(C)c4ccccc34)ccc2O[C@@H]1CN(C)Cc1ccc(C(F)(F)F)cc1`, for which the cytotoxicity call was “active”.
In the case of `Cc1ccc(S(=O)(=O)Nc2ccc3c(c2)CC(=O)N([C@@H](C)CO)C[C@H](C)[C@H](CN(C)S(=O)(=O)c2cccs2)O3)cc1`, the cytotoxicity call is “inactive”.
Take `O=C1CCOCCN1`: the cytotoxicity call was “inactive”.
Turning to `NNC(=O)Cc1nc2ccccc2[nH]1`, the cytotoxicity call is “inactive”.
The value for `C[C@@H]1CN([C@H](C)CO)C(=O)CCCn2nncc2CO[C@H]1CN(C)S(=O)(=O)c1cccc(C#N)c1` was “inactive”; that for `CN(C)Cc1cn(CC[C@@H]2CC[C@H](NS(=O)(=O)c3ccccc3)[C@H](CO)O2)nn1` was “inactive”.
The value for `COc1ccc2cc(-c3cc(-c4cc(Cl)cc(Cl)c4)nn3[C@@H](C)c3ccc(C(=O)NCCC(=O)O)cc3)ccc2c1` was “inactive”; that for `O=c1nc(N2CCc3ccccc3C2)cn[nH]1` was “inactive”.
The result for `COc1ccc(CN(C)C[C@@H]2OCCCC[C@H](C)Oc3ccc(NC(=O)Nc4cccc5ccccc45)cc3C(=O)N([C@@H](C)CO)C[C@H]2C)cc1` reads “active”; that for `C[C@H]1CCCCO[C@H](CN(C)Cc2ccc(C(F)(F)F)cc2)[C@@H](C)CN([C@@H](C)CO)C(=O)c2cc(NC(=O)Nc3ccc(F)cc3)ccc2O1`, “active”; that for `O=C(CCCCCCC(=O)N/N=C/c1cccc(B(O)O)c1)NO`, “inactive”.
For the compound `C[C@@H]1CN([C@@H](C)CO)C(=O)Cc2cc(NC(=O)Nc3ccc(F)cc3)ccc2O[C@@H]1CN(C)CC1CCCCC1`, the cytotoxicity call was “active”.
Turning to `C[C@@H]1CN([C@@H](C)CO)C(=O)c2cc(NC(=O)NC3CCCCC3)ccc2O[C@@H](C)CCCCO[C@H]1CN(C)C(=O)Nc1ccc2c(c1)OCO2`, the cytotoxicity call was “active”.
The result for `O=C(C[C@@H]1C[C@H]2c3cc(NC(=O)C4CCOCC4)ccc3O[C@H]2[C@@H](CO)O1)NCCN1CCCCC1` reads “inactive”; that for `C[C@@H]1CN([C@@H](C)CO)C(=O)Cc2cc(NC(=O)c3ccncc3)ccc2O[C@H]1CN(C)Cc1ccc(Oc2ccccc2)cc1`, “active”; that for `C[C@@H]1CN([C@@H](C)CO)C(=O)c2cc(NS(=O)(=O)c3ccc(Cl)cc3)ccc2O[C@@H](C)CCCCO[C@H]1CN(C)CC1CCCCC1`, “inactive”.
The value for `COc1ccc(S(=O)(=O)Nc2ccc3c(c2)C(=O)N([C@H](C)CO)C[C@@H](C)[C@H](CN(C)C(=O)NC(C)C)O3)cc1` was “inactive”; that for `C[C@@H]1O[C@@H](O)[C@H](O)[C@H](O)[C@H]1O` was “inactive”.
The result for `C[C@@H]1CN([C@H](C)CO)C(=O)c2cc(NS(=O)(=O)c3cn(C)cn3)ccc2O[C@@H](C)CCCCO[C@@H]1CN(C)C` reads “inactive”; that for `Cc1noc(C)c1NC(=O)N(C)C[C@H]1OCCCC[C@@H](C)Oc2ccc(NC(=O)CCC(F)(F)F)cc2C(=O)N([C@H](C)CO)C[C@@H]1C`, “inactive”.
Regarding `CCc1nc2ccc(C(=O)NCCOc3ccc(OC)cc3)cn2c1N(CC)Cc1cccc(Br)c1`, the cytotoxicity call was “inactive”.
The value for `C[C@@H]1CCCCO[C@@H](CN(C)CC2CCCCC2)[C@@H](C)CN([C@@H](C)CO)C(=O)c2cc(NS(=O)(=O)c3ccc(F)cc3)ccc2O1` was “inactive”; that for `COC(=O)C(CC#Cc1ccc2c(c1)[C@]1(C(=O)N2)[C@H](c2ccccc2OCCO)N2[C@H](c3ccccc3)[C@H](c3ccccc3)OC(=O)[C@H]2[C@@H]1C(=O)N1CCc2cc(OC)c(OC)cc2C1)C(=O)OC` was “inactive”; that for `C[C@@H]1CN([C@@H](C)CO)C(=O)c2cc(C#CCc3ccccc3)cnc2O[C@H]1CN(C)CC1CCOCC1` was “inactive”.
The result for `Cc1cc(=O)n(CCO)c(=O)[nH]1` reads “inactive”.
In the case of `C[C@@H]1CN([C@H](C)CO)C(=O)Cc2cc(NC(=O)C3CCCCC3)ccc2O[C@@H]1CN(C)C(=O)Nc1ccc(C(F)(F)F)cc1`, the cytotoxicity call is “inactive”.
For `C[C@H](CO)N1C[C@H](C)[C@@H](CN(C)Cc2ccc(C(=O)O)cc2)Oc2c(NC(=O)C3CCOCC3)cccc2C1=O`, the cytotoxicity call was “inactive”.
The result for `C[C@H]1CN([C@@H](C)CO)C(=O)c2cc(NC(=O)Nc3ccc(C(F)(F)F)cc3)ccc2O[C@@H]1CN(C)C(=O)Nc1ccc(F)cc1` reads “inactive”; that for `C[C@H]1CN([C@@H](C)CO)C(=O)c2cccc(NC(=O)c3cnccn3)c2O[C@@H]1CN(C)Cc1ccc(C(=O)O)cc1`, “inactive”; that for `COc1ccc(S(=O)(=O)N(C)C[C@@H]2Oc3c(NC(=O)Nc4cccc5ccccc45)cccc3C(=O)N([C@@H](C)CO)C[C@H]2C)cc1F`, “inactive”.
The value for `COc1ccc(S(=O)(=O)Nc2ccc3c(c2)C(=O)N([C@@H](C)CO)C[C@H](C)[C@H](CN(C)CC2CCCCC2)OCCCC[C@H](C)O3)cc1` was “inactive”; that for `COc1cccc(NC(=O)N[C@@H]2CC[C@H](CC(=O)N3CCOCC3)O[C@H]2CO)c1` was “inactive”; that for `COc1ccc(CN(C)C[C@H]2OCCCC[C@H](C)Oc3ccc(NC(=O)Nc4cccc5ccccc45)cc3C(=O)N([C@H](C)CO)C[C@H]2C)cc1` was “inactive”.
The result for `CC(C)c1ccc(/C=C/C(=O)O)cc1` reads “inactive”; that for `CN(C)CC#Cc1ccc([C@@H]2[C@@H](CO)N3C(=O)CN(C(=O)c4cccnc4)C[C@@H]23)cc1`, “inactive”.
As to `COc1ccc([C@@H]([C@H](Cc2ccccc2)OC(C)=O)N2C[C@@H](OC(C)=O)[C@@H]3[C@H]([C@@H]2Cc2ccccc2)N(C)O[C@H]3c2ccccc2)cc1`, the cytotoxicity call is “inactive”.
With `COc1ccc(CN(C)C[C@@H]2Oc3ccc(NC(=O)CCN4CCOCC4)cc3C(=O)N([C@@H](C)CO)C[C@H]2C)cc1`, the cytotoxicity call was “inactive”.
The result for `Cl.Cl.OCCN1CCN(CCCN2c3ccccc3Sc3ccc(C(F)(F)F)cc32)CC1` reads “active”; that for `C[C@H](CO)N1C[C@H](C)[C@H](CN(C)C(=O)Nc2ccc3c(c2)OCO3)Oc2c(NC(=O)Nc3ccc(C(F)(F)F)cc3)cccc2C1=O`, “active”; that for `Cn1cc(C[C@@H](N)C(=O)O)c2ccccc21`, “inactive”.
The value for `C[C@H](CO)N1C[C@H](C)[C@H](CN(C)Cc2ccc(Oc3ccccc3)cc2)Oc2ccc(NC(=O)Nc3ccc4c(c3)OCO4)cc2CC1=O` was “active”.
Turning to `CC(N)O.Cc1cc(CC(C)CC(C)(C)C)n(O)c(=O)c1` (configuration not stated), the cytotoxicity call was “active”.
`C[C@@H]1CN([C@@H](C)CO)S(=O)(=O)c2ccc(-c3ccncc3)cc2O[C@@H]1CN(C)Cc1ccc(Oc2ccccc2)cc1`: the cytotoxicity call was “inactive”.
The value for `COc1ccc(NC(=O)N(C)C[C@@H]2OCCCC[C@@H](C)Oc3ccc(NS(=O)(=O)c4ccc(F)cc4)cc3C(=O)N([C@H](C)CO)C[C@@H]2C)cc1` was “inactive”; that for `C[C@@H]1CN([C@H](C)CO)C(=O)c2cc(NC(=O)Nc3ccc4c(c3)OCO4)ccc2O[C@@H]1CN(C)Cc1ccc(Oc2ccccc2)cc1` was “active”.
As for `C[C@@H]1CN([C@@H](C)CO)C(=O)Cc2cc(NC(=O)c3ccncc3)ccc2O[C@H]1CN(C)S(=O)(=O)c1ccc(F)cc1`, the cytotoxicity call is “inactive”.
In the case of `C[C@H](CO)N1C[C@H](C)[C@H](CN(C)Cc2ccccc2)Oc2ccc(NC(=O)Nc3cccc4ccccc34)cc2C1=O`, the cytotoxicity call was “inactive”.
The value for `COc1ccc(CN(C)C[C@H]2OCCCC[C@H](C)Oc3ccc(NS(=O)(=O)c4ccc(OC)cc4)cc3C(=O)N([C@H](C)CO)C[C@H]2C)cc1` was “inactive”.
For the compound `O=C(C[C@@H]1CC[C@H]2[C@@H](COC[C@H](O)CN2Cc2cc(F)ccc2F)O1)N[C@H]1CCN(Cc2ccccc2)C1`, the cytotoxicity call was “inactive”.
Take `CC(/C=C/C(=O)NO)=C\c1ccccc1OCc1cn(CC[C@@H]2OC(=O)[C@H](Cc3ccccc3)N3CC4=C[C@@H](C5CC5)n5c(=O)n(C)c(=O)n5[C@H]4[C@H]23)nn1`: the cytotoxicity call is “inactive”.
The result for `C[C@H](CO)N1C[C@H](C)[C@@H](CN(C)Cc2ccc(-c3ccccc3)cc2)Oc2ccc(NC(=O)C3CCCCC3)cc2C1=O` reads “inactive”; that for `OCc1cccc(CO)c1F`, “inactive”.
The result for `C[C@H](CO)N1C[C@H](C)[C@@H](CN(C)Cc2ccc3c(c2)OCO3)OCCCC[C@H](C)Oc2ccc(NC(=O)Nc3ccc(F)cc3)cc2C1=O` reads “active”; that for `C[C@H](CO)N1C[C@H](C)[C@H](CN(C)S(=O)(=O)c2ccc(C#N)cc2)Oc2ncc(-c3ccc(F)cc3)cc2C1=O`, “inactive”; that for `C[C@@H]1CN([C@@H](C)CO)C(=O)c2cccc(NC(=O)Nc3ccc(C(F)(F)F)cc3)c2O[C@@H]1CN(C)Cc1ccc2c(c1)OCO2`, “active”.
The value for `CC(C)N1C[C@H](C)[C@@H](CN(C)Cc2cccc(Cl)c2)Oc2c(NC(=O)c3ccncc3)cccc2C1=O` was “inactive”.
With `C[C@@H]1CN([C@@H](C)CO)C(=O)CCCn2cc(nn2)CO[C@@H]1CN(C)S(=O)(=O)c1ccc(C#N)cc1`, the cytotoxicity call was “inactive”.
The value for `O=C(C[C@H]1C[C@@H]2c3cc(NS(=O)(=O)c4ccc(F)cc4)ccc3O[C@@H]2[C@@H](CO)O1)NCc1cccnc1` was “inactive”; that for `O=C(O)C[C@@H]1C=C[C@H](NC(=O)c2ccncc2)[C@@H](CO)O1` was “inactive”; that for `Clc1ccc(C2=Nc3cccc4cccc(c34)N2)cc1` was “inactive”.
